Measurements published in PubChem BioAssay AID687030 (Broad Institute, 2013).
Screen size: about 1,400 compounds; about 10 (0.7%) were called active. How the calls were made is not given here. Only a sample is shown. Where a call stands in place of a potency, no number is given. Potency and affinity values are given separately.

Experiment: BHK-21 cell toxicity, dose response, cytotoxicity control, plate reader, cherry-pick samples (AID 687030);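 further: cells were exposed to compound for three days before reading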
Details: BHK-21 cells; series mostly up to 19.5 µM

Compound	outcome
C[C@@H]1CCCCO[C@@H](CN(C)C(=O)c2ccccc2)[C@@H](C)CN([C@H](C)CO)C(=O)c2cc(NC(=O)CCC(F)(F)F)ccc2O1	inactive
CC1(C)CN(Cc2cccnc2)C(=O)[C@H]1CC(=O)Nc1ccc(Br)cc1	inactive
Cc1cc(NC(=O)Cn2c(=O)oc3ccc(Cl)cc32)no1	inactive
CC(C)(C)NC(=O)c1cccc(NC(=O)c2ccc3c(c2)C(=O)N(C(C)(C)C)C3=O)c1	inactive
COc1cc(OC)cc(C(=O)Nc2ccc3nc4n(c(=O)c3c2)CCCC4)c1	inactive
CN(Cc1ccc(Cl)c(Cl)c1)C(=O)C1CC(=O)N(c2ccc3c(c2)OCCO3)C1 (stereo not given)	inactive
COc1ccc(CN2C(=O)CCC2(C)c2nnnn2Cc2ccccc2)cc1 (stereo not given)	inactive
Cc1cc(C)c(OCCCNC2CCCC2)c(Br)c1	inactive
COc1cc(O)c(C(CC(=O)N2CCCC(C)C2)c2cc(OC)c(OC)c(OC)c2)c(OC)c1 (stereo not given)	inactive
CN(C)c1ccc(CC(=O)N2CCCC(c3cc(C(=O)Nc4ccc(F)c(Cl)c4)no3)C2)cc1 (stereo not given)	inactive
C/C=C/c1cnc2c(c1)C(=O)N([C@H](C)CO)C[C@H](C)[C@H](CN(C)S(=O)(=O)c1ccccc1)O2	inactive
Cc1ccc(S(=O)(=O)N2CC[C@@H]3[C@H](CO)Nc4ccc(-c5ccccc5F)cc4[C@@H]32)cc1	inactive
COc1ccc(-c2ccc3c(c2)[C@H]2[C@H](CCN2C(=O)CN2CCOCC2)[C@@H](CO)N3)cc1	inactive
Cc1ccc(CNC(=O)[C@H](C)N2C(=O)N3CCc4c([nH]c5ccccc45)[C@@]3(C)C2=O)cc1	inactive
C/C(=N/NC(=O)CCC(=O)Nc1cccc(Cl)c1)c1ccc(C)cc1	inactive
CC(C)(C)NC(=O)C(c1cccc2ccccc12)n1c(=O)c(-c2ccccc2)nc2ccccc21 (stereo not given)	inactive
CCOc1ncccc1C(=O)OCC(=O)NCc1ccc(C(=O)OC)cc1	inactive
C[C@@H]1CCCCO[C@H](CN(C)C(=O)Nc2cccc3ccccc23)[C@@H](C)CN([C@@H](C)CO)C(=O)c2cc(NS(=O)(=O)c3cn(C)cn3)ccc2O1	inactive
CCn1c(SCc2cccc(F)c2)nnc1-c1ccncc1	inactive
Cc1cccc(C)c1-n1nnnc1C1(C)CCC(=O)N1Cc1cccnc1 (stereo not given)	inactive
O=C(NCC1CCCCC1)[C@@H]1[C@@H](CO)[C@@H]2Cn3c(cccc3=O)[C@H]1N2CCc1ccccc1	inactive
C[C@H]1CCCCO[C@H](CN(C)C(=O)Nc2ccc(C(F)(F)F)cc2)[C@@H](C)CN([C@@H](C)CO)C(=O)c2cc(NC(=O)C3CCCCC3)ccc2O1	inactive
OC(c1ccccc1)C(NCc1ccccc1)c1ccccc1 (stereo not given)	inactive
CCC(=O)Nc1ccc(NC(=O)c2oc3ccccc3c2C)cc1	inactive
CC1(C)CC(NC(=O)COc2ccccc2Cl)CC(C)(C)N1	inactive

Compound	outcome
O=C(NC1CCCC1)C(C1CC1)n1c(C2CCCC2)nc2ccccc21 (stereo not given)	inactive
CCOC(=O)c1ccc(S(=O)(=O)N2CCC(N3CCCCC3)CC2)cc1	inactive
CCc1ccc(NC(=O)N(CCCN2CCOCC2)Cc2cccs2)cc1	inactive
COc1ccc(N(C(=O)c2cccnc2)S(=O)(=O)c2ccc(OC)c(OC)c2)cc1	inactive
CO[C@@H]1CN(C)C(=O)c2ccc(NC(C)=O)cc2OC[C@@H](C)N(S(C)(=O)=O)C[C@H]1C	inactive
CCc1ccc2cc(C)cc(C)c2n1	inactive
COc1ccc(S(=O)(=O)Nc2ccc3c(c2)C(=O)N([C@@H](C)CO)C[C@@H](C)[C@H](CN(C)S(=O)(=O)c2ccc(Cl)cc2)O3)cc1	inactive
CCCn1c(-c2ccc[nH]c2=O)nc2cc(C)c(C)cc21	inactive
C[C@H]1CCCCO[C@@H](CN(C)C(=O)Nc2cccc3ccccc23)[C@@H](C)CN([C@@H](C)CO)C(=O)c2cc(NC(=O)Cc3ccccc3)ccc2O1	inactive
Cc1cccc(C(=O)N2CCC(=O)N([C@H](COCc3ccc(Cl)cc3)Cc3ccccc3)CC2)c1	inactive
Cc1c(C(=O)Nc2ccccc2F)sc2ncn(CC(=O)N3CCOCC3)c(=O)c12	inactive
Cc1nc2ccc(C(=O)NC(C)(C)C)cn2c1N(C)C(=O)CCc1ccccc1	inactive
O=C(Nc1ccc2ccccc2c1)C(C1CC1)n1c(=O)c(-c2cc3ccccc3[nH]2)nc2ccccc21 (stereo not given)	inactive
COc1ccc(CCC(C)NCc2ccc(F)cc2)cc1 (stereo not given)	inactive
CCCn1c(=N)n(CC(O)COc2ccc(C)cc2)c2ccccc21 (stereo not given)	inactive
CCN(C(=O)COC(=O)c1cc2c(s1)CCCCC2)C1CCS(=O)(=O)C1 (stereo not given)	inactive
Cc1cc(C)n2c(NC3CCCC3)c(-c3cccnc3)nc2n1	inactive
CCOC(=O)C1CCN(Cc2c(C(=O)N3CCOCC3)nc3c(C)cccn23)CC1	inactive
CCCCC[C@H]1CN(CCc2ccccc2)C(=O)[C@@H]1CC(=O)NCc1ccc(OC)cc1	inactive
CO[C@H]1CN(C)C(=O)c2cc(NC(=O)c3ccccc3F)ccc2OC[C@H](C)N(CC2CCOCC2)C[C@H]1C	inactive
CC(=O)N[C@@H]1CC[C@H](CCNC(=O)C2CCCC2)O[C@H]1CO	inactive
CC(C)NC(=O)Nc1ccc2c(c1)C(=O)N([C@@H](C)CO)C[C@H](C)[C@H](CN(C)C(=O)Nc1ccc3c(c1)OCO3)O2	inactive
COc1ccc(NC(=O)Nc2cccc3c2O[C@H](CN(C)S(=O)(=O)c2ccccc2)[C@H](C)CN([C@@H](C)CO)C3=O)cc1	inactive
COc1ccc(S(=O)(=O)N2CCCC2C(=O)NCC(=O)Nc2cccc(Cl)c2C)cc1 (stereo not given)	inactive
O=C(NCc1ccncc1)c1cccc(NS(=O)(=O)c2ccc(F)c(F)c2)c1	inactive
